Results on 2 sequences are retold here after patent publication US20200347384, “Screening artificial nucleic acids by particle display” (THE REGENTS OF THE UNIVERSITY OF CALIFORNIA, published 2020).

The target of assay [1] is T1, HIV-1 reverse transcriptase (HIV RT) (Human immunodeficiency virus, UniProt P03366;P03366 P03366:600-1159,P03366:600-1039). As to the kind of experiment: MST; two 5' flanking nucleotides deleted. Particulars: tags: His-tag (inferred from Ni-NTA immobilisation); XNA; TNA at all positions.
Assay [2] deals with T1, HIV-1 reverse transcriptase (HIV RT). As to the kind of experiment: MST; five 3' flanking nucleotides deleted. Conditions: tags: His-tag (inferred from Ni-NTA immobilisation); XNA; TNA at all positions.

For the sequence TAGTAAATTGATTTAAAAATTTCATAAATGCTACATAA, the binding signal in assay [1] was ~3 fold reduction in affinity.

Take AATAGTAAATTGATTTAAAAATTTCATAAATGCTA: in assay [2], the binding signal is ~3 fold reduction in affinity.
